Data as given in PubChem BioAssay (Tox21).
Records with an inconclusive call do not appear. Where a call stands in place of a potency, no number is given. Active and inactive are the calls of the source. The call rests on the fitted dose curve; in most records, active means well fitted activation curve with a large enough effect in the repeat runs; inconclusive means weak or mixed curves; inactive means flat fitted curve, though single readings scatter.

Assay: A CellTox Green Cytotoxicity Assay to monitor cytotoxicity in HEK293 cells - 8 hour (AID 1224884); further: nearly all actives have a fitted effect of over 35% in size
Details: CellTox Green fluorescence; series mostly up to 76.8 µM
Excerpt: National Center for Advancing Translational Sciences [NCATS]
NIH Chemical Genomics Center [NCGC]
U.S. Environmental Protection Agency [EPA]
National Institutes of Environmental Health Sciences [NIEHS]
National Toxicology Program [NTP]
Cell-based models are critical for drug discovery. Determining the natural cytotoxic effects resulting from test compounds is an essential research activity. A CellTox Green Cytotoxicity Assay to monitor cytotoxicity in real time of continues cell culture during 40 hours of the compound treatment was used to screen Tox21 10K library compounds in Hek293 cells. CellTox Green Cytotoxicity Assay is a nonlytic, homogeneous, biofluorescent method to measure cytotoxicity in cell culture after experimental manipulation. The assay system uses a proprietary asymmetric cyanine dye that is excluded from viable cells but preferentially stains the dead cell's DNA. […] Viable cells produce no appreciable increases in fluorescence. Therefore, the fluorescence signal produced by the binding interaction with dead cell DNA is proportional to cytotoxicity.
The mixture of Hek293 cell suspension and reagents were dispensed at 600cells/6 ul/well in 1536-well tissue culture treated black solid bottom plates using a Multidrop dispenser. After the assay plates were incubated at a 37 C/5% CO2 incubator for 5 hours, 23 nL of compounds dissolved in DMSO, positive and negative controls was transferred to the assay plate by a pintool work station. The plates were incubated at 37 C for 40 hours. The fluorescence intensity were measured at 0h, 8h, 16h, 24h, 32h and 40h time points using ViewLux plate reader during compound treatment.

SMILES	Potency	cytotoxicity increase
CCCOc1ccc(C(=O)OCCN(CC)CC)cc1N	inactive	–
CCOC(=O)CC(C(C)=O)C(C)=O	inactive	–
CC(C)C(C)C	inactive	–
CCCCCCCCC1CO1 (stereo not given)	inactive	–
CCCCC(CC)COC(=O)CC#N (stereo not given)	inactive	–
COc1cc(OC)cc(OC)c1	inactive	–
Cc1cc2c(cc1CC(=O)c1sccc1S(=O)(=O)Nc1onc(C)c1Cl)OCO2	inactive	–
COC(=O)C(c1ccccc1Cl)N1CCc2sccc2C1 (stereo not given)	inactive	–
C/C=C/C(=O)CCCC	inactive	–
Cc1nc2ccc(Cl)cc2[nH]1	inactive	–
CNC(=O)c1c(I)c(NC(C)=O)c(I)c(C(=O)O)c1I	inactive	–
COC(C)(C)CC(C)=O	inactive	–
C=C(C)C(=O)OCCOC1CC2CC1C1C=CCC21 (stereo not given)	inactive	–
O=C1CCCc2c(O)cccc21	inactive	–
CC(=O)/C=C/C=C1/C2CCC(C2)C1(C)C (stereo not given)	inactive	–
NNC(=O)OCc1ccccc1	inactive	–
C[C@@H]1CCC[C@H](C)N1CCCC(O)(c1ccccc1)c1ccccn1 (stereo not given in full)	inactive	–
C=CCCCCCCCCOC(C)=O	inactive	–
CCC(C)c1nccnc1OC (stereo not given)	inactive	–
C[C@@H](CN1CC(=O)NC(=O)C1)N1CC(=O)NC(=O)C1	inactive	–

SMILES	Potency	cytotoxicity increase
O=C(O)CCC(=O)Nc1ccc(S(=O)(=O)Nc2nccs2)cc1	inactive	–
CN(C)CCc1c[nH]c2ccc(C[C@H]3COC(=O)N3)cc12	inactive	–
Clc1ccc2c(c1)Nc1ccccc1S2	inactive	–
CCCCCCC(O)CO (stereo not given)	inactive	–
N#Cc1ccccc1C#N	inactive	–
CC/C=C\CCOC(=O)c1ccccc1	inactive	–
O=Cc1ccc(C(=O)O)cc1	inactive	–
CCOC(=O)CN1CCCC1=O	inactive	–
C/C(=N\O)c1ccc(OCC(=O)N2CCCCC2)cc1	inactive	–
NS(=O)(=O)c1cc2c(cc1C(F)(F)F)NCNS2(=O)=O	inactive	–
c1cc2ccc3ccc4ccc5cccc6c(c1)c2c3c4c56	–	-10.4% [at 2.72 µM] (inactive)
O=CN1CCCCC1	inactive	–
CC(C)C[P+](C)(CC(C)C)CC(C)C	inactive	–
N=C(N)S(=O)O	inactive	–
CCCCOCCCC	inactive	–
CN1CCN(C(=O)C2CCCCC2)CC1	inactive	–
CCc1ccc(CC)cc1	inactive	–
C=CCN1CCc2nc(N)sc2CC1	inactive	–
O=P(O)(O)C(O)(Cc1cccnc1)P(=O)(O)O	inactive	–
NC(=O)CC[C@@H](N)C(=O)O	inactive	–
